Parameters in all cases: scale not given: direction of the effect not stated beside the values
The target in experiment [1] is Protein translocase subunit SecA (Escherichia coli (strain K12)) (UniProt P10408). Nature of the experiment: Assay to Identify E. coli SecA ATPase Inhibitors. It is filed as functional. The note with it: 30 µM.
In experiment [2] the target is T1, Ubiquitin-activating enzyme e1, putative (Leishmania donovani (strain BPK282A1)) (UniProt E9BSI1).
T1 sequence (whole entry): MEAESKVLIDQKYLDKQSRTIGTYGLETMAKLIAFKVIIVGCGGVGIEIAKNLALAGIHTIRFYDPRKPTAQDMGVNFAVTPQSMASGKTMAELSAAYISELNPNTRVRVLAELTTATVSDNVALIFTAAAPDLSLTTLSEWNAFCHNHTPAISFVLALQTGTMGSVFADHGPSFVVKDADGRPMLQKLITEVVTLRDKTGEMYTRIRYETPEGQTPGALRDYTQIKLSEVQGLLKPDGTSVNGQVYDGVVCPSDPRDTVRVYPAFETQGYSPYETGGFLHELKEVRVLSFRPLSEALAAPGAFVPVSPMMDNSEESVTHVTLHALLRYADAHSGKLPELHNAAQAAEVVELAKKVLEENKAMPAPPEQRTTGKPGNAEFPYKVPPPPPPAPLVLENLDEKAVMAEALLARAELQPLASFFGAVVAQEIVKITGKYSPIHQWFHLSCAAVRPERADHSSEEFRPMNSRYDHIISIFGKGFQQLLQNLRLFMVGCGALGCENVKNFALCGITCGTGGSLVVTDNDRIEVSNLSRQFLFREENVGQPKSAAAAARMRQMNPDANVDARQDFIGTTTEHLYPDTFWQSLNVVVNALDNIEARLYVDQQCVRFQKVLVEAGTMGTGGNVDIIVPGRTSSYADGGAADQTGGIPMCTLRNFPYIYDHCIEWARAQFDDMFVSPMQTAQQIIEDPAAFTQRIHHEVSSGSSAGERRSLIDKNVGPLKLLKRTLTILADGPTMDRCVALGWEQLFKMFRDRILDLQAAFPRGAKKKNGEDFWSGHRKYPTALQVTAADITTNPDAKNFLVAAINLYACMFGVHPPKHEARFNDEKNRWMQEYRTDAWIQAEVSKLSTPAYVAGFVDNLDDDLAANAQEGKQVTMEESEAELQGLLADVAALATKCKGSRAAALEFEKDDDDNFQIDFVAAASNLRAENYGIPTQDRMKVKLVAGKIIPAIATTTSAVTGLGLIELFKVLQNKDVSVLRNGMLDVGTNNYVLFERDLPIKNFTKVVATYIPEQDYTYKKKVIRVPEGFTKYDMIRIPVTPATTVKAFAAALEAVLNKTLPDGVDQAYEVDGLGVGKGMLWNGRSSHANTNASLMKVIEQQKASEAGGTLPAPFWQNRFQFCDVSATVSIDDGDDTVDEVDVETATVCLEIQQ
Nature of the experiment: Leishmania donovani Ubiquitin Activating Enzyme (LdE1). It is filed as functional. The note with it: 30 µM.

For experiment [3], the target named is T2, Aspartate--tRNA(Asp/Asn) ligase (Mycobacterium tuberculosis (strain ATCC 25618 / H37Rv)) (UniProt P9WFW3). Also: in the data most compounds retested in dose-response had high values.
T2 sequence (whole entry): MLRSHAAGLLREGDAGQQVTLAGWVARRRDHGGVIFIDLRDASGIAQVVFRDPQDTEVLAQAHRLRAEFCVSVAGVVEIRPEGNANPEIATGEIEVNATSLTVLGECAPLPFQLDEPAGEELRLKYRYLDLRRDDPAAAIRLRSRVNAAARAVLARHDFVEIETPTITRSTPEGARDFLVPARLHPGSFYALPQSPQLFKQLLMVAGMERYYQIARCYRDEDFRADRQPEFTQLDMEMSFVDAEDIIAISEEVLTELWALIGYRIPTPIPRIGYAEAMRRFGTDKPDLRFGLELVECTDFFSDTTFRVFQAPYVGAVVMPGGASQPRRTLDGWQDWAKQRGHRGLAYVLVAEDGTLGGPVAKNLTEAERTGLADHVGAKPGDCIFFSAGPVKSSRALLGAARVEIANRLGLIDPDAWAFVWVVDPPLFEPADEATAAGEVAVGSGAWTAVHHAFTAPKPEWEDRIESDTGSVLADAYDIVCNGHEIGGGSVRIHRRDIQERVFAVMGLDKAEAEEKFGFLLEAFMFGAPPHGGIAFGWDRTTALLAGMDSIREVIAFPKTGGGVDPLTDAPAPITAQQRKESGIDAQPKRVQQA
Nature of the experiment: Assay for Asp RNA synthetase-1 from Mycobacterium tuberculosis. The format is functional. To be noted: 30 µM.

For experiment [4], the target named is Sialic acid-binding Ig-like lectin 9 (Homo sapiens) (UniProt Q9Y336). In words: Hs-Siglec9 ALPHAscreen SOP 20170721. The note with it: 10 µM.
Sequence of Sialic acid-binding Ig-like lectin 9 (Homo sapiens) (Q9Y336 whole entry): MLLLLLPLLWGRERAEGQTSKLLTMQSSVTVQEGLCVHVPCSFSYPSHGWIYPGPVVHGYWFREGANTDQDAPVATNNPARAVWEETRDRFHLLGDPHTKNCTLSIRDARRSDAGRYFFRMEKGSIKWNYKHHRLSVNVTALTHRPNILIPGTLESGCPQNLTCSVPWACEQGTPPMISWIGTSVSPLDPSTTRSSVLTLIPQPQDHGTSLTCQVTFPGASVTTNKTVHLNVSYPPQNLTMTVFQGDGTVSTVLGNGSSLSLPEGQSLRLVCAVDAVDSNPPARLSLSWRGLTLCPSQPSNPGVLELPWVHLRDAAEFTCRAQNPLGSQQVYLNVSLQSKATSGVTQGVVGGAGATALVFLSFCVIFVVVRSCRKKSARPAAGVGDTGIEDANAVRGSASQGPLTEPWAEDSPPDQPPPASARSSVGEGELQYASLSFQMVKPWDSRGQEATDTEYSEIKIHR
The next experiment concerns Trypanosoma cruzi. Nature of the experiment: Trypanosoma cruzi phosphomannomutase and mannose-1-phosphate guanylyltransferase assay. The format is functional. The note with it: 10 µM.
Experiment [5] addresses T3, Arginase-2, mitochondrial (Homo sapiens) (UniProt P78540).
T3 sequence (whole entry): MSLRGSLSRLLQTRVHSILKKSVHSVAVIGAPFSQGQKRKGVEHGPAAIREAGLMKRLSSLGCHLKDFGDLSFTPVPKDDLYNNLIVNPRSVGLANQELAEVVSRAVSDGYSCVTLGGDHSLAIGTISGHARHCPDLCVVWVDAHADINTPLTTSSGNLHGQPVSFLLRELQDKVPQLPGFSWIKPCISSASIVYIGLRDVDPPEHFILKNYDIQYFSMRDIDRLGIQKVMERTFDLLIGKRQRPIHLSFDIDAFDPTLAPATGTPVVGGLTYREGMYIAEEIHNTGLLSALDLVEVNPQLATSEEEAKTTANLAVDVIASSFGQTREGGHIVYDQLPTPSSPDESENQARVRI
In words: in vitro enzyme assay to detect the production of urea directly proportional to the activity of Arginase II. Also: in the data most compounds retested in dose-response had high values. The format is functional. To be noted: 33.3 µM.

For experiment [6], the target named is T4, Proteasome subunit beta (Trypanosoma cruzi) (UniProt O96673).
T4 sequence (whole entry): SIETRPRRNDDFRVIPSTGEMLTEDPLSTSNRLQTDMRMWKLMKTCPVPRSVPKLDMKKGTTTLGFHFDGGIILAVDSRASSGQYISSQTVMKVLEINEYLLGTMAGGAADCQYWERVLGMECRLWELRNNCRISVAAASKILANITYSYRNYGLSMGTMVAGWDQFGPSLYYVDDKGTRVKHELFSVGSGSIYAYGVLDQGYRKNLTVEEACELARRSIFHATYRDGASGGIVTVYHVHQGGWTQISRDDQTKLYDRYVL
In words: Trypanosoma cruzi proteasome chymotrypsin-like activity (TcProtChymo) assay. Also: in the data most compounds retested in dose-response had high values. The format is functional. The note with it: 9.37 µM.

A further experiment is filed under the species Homo sapiens. Nature of the experiment: To identify inhibition of the IFN signalling (Jak-Stat) pathway via expression of an eGFP reporter gene under the control of an IFN-stimulated response element (ISRE) containing MxA promoter. It is filed as functional. The note with it: 30 µM.
The target in experiment [7] is Shiga toxin 2 (Escherichia coli O157:H7) (UniProt P09385+P09386). Nature of the experiment: E. coli 0.157:H7 Shiga Toxin SOP - stx2 screening assay. It is filed as functional. To be noted: 30 µM.
Experiment [8] has as its target T5, Tyrosyl-tRNA synthetase, putative (Trypanosoma cruzi (strain CL Brener)) (UniProt Q4DSP6).
T5 sequence (whole entry): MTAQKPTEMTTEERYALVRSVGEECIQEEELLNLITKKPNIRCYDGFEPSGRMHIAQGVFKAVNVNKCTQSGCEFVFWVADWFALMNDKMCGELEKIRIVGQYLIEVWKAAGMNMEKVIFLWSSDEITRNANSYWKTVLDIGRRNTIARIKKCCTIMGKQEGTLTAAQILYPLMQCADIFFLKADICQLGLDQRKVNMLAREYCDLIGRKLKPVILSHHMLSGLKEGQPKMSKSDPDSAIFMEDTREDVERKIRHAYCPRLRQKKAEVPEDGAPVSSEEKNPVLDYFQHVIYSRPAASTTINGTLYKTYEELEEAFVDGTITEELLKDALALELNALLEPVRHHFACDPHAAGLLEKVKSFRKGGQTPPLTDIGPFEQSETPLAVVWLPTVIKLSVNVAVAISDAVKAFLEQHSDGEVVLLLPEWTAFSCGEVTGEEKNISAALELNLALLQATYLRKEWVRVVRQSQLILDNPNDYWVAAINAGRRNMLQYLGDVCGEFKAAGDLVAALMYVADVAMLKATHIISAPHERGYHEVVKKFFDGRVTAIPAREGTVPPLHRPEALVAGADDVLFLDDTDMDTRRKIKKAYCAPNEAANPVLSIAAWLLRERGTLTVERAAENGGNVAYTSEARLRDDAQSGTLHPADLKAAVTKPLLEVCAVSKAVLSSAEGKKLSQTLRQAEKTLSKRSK
In words: Trypanosoma cruzi tyrosyl tRNA synthetase (TcYRS) _High Tyrosine SOP. Also: in the data most compounds retested in dose-response had high values. It is filed as functional. The note with it: 30 µM.

Experiment [9] concerns the target T5, Tyrosyl-tRNA synthetase, putative (Trypanosoma cruzi (strain CL Brener)). In words: Trypanosoma cruzi tyrosyl tRNA synthetase (TcYRS) SOP. It is filed as functional. To be noted: 30 µM.
The target of experiment [10] is Chromo domain-containing protein 1 (Saccharomyces cerevisiae (strain ATCC 204508 / S288c) (Baker's yeast)) (UniProt P32657). Nature of the experiment: ScCHD-1 Enzyme Inhibition Assay. Also: in the data most compounds retested in dose-response had high values. The format is functional. To be noted: 30 µM.
Sequence of Chromo domain-containing protein 1 (Saccharomyces cerevisiae (strain ATCC 204508 / S288c) (Baker's yeast)) (P32657 whole entry, the tested form may be a part): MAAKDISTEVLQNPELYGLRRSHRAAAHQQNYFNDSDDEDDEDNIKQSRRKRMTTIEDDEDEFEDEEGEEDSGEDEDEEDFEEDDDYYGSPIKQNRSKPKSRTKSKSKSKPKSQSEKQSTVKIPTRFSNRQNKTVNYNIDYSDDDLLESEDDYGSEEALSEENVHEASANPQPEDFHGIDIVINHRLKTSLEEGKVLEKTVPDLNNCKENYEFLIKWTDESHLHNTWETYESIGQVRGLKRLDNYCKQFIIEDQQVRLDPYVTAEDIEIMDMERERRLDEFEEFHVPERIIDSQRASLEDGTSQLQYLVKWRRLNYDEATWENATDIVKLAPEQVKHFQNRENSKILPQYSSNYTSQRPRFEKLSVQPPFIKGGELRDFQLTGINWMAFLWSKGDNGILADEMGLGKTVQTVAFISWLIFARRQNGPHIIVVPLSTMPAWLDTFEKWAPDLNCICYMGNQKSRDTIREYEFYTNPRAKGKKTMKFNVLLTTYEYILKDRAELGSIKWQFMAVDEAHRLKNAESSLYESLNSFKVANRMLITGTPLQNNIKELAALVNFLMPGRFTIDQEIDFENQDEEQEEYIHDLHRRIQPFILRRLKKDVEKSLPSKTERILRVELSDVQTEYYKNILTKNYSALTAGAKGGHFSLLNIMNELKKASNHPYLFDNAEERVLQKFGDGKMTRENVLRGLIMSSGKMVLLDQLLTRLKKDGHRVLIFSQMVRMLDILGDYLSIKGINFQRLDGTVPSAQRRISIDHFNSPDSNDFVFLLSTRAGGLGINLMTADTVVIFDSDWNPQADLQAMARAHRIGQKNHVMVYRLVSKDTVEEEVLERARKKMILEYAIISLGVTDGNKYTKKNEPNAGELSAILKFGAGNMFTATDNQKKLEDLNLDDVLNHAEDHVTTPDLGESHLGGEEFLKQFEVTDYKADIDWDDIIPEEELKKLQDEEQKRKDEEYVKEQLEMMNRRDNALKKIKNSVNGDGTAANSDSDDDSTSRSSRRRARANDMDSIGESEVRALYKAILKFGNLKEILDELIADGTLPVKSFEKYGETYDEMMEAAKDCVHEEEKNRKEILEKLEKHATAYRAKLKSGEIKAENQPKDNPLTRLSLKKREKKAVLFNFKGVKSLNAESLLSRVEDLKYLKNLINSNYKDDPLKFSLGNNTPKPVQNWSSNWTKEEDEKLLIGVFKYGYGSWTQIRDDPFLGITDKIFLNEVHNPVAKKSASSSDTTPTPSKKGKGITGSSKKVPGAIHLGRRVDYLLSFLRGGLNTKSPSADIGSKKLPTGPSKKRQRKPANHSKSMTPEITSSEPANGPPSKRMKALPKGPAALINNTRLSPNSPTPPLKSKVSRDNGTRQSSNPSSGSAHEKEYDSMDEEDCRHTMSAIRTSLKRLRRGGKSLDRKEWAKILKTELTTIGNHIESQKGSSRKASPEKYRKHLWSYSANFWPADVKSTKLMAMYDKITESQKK

For part of these data: Measured potencies and affinities stand elsewhere.

Sequence of Protein translocase subunit SecA (Escherichia coli (strain K12)) (P10408 whole entry): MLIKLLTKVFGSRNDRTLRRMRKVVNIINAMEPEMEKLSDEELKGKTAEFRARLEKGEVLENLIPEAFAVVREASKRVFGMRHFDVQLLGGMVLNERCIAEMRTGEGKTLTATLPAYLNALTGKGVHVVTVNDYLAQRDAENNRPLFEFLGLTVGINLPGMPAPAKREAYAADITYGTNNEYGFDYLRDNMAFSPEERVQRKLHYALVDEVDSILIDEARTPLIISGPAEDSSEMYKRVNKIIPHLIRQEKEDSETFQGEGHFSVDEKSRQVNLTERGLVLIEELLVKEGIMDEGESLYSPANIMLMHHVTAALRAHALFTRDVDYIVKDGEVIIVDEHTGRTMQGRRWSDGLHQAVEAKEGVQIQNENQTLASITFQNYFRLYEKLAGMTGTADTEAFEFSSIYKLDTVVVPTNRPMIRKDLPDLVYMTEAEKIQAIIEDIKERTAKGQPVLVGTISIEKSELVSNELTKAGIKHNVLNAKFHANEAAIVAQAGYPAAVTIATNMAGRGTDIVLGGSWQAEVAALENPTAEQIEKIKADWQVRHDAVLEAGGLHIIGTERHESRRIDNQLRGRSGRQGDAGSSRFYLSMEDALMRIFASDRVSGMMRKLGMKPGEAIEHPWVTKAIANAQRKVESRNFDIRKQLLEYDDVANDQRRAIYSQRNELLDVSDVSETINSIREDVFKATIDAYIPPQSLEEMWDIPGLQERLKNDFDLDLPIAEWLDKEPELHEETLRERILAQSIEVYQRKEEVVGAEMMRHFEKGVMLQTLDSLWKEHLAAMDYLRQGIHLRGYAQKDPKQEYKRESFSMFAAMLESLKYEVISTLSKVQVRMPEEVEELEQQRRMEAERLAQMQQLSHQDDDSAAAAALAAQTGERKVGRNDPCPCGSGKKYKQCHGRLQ

With `Cc1cccc(CN2CC[C@H]3[C@H]2CCN3Cc2cnn(C)c2)n1`, the Percent Effect in experiment [1] is -6.02%; in experiment [2] it was 3.9%; in experiment [3] it was -3.89%; in experiment [4] it was 2.88%; in the experiment on Trypanosoma cruzi it was 0.75%; in experiment [5], -0.457%. The Percent Effect in [6] was -2.15%; in the experiment filed under Homo sapiens, 34%; in [7] it was -8.6%; in [8], -1.93%; in [9], -10%; in [10], 1.01%.

On to `COCCNC(=O)[C@@]12CCO[C@@H]1CCN(Cc1c(C)noc1C)C2`, for which the Percent Effect in experiment [1] is -4.83%; in experiment [2] it was 14.3%; in [3], 11.2%; in experiment [4], -7.07%; with Trypanosoma cruzi, 1.85%; in experiment [5] it was 3.24%. In addition, the Percent Effect was 8.91% in experiment [6]; -9.54% in the experiment listed under Homo sapiens; -12.8% in [7]; 14.2% in experiment [8]; 12.8% in experiment [9]; -1.61% in experiment [10].

As to `O=C1N(Cc2cccnc2)CCC12CCCNC2` (stereo not drawn), the Percent Effect in [1] was -3.76%; in [2] it was 16.9%; in [3], 2.62%; in [4] it was -3.98%; in the experiment on Trypanosoma cruzi it was -3.19%; in experiment [5], 0.913%. Also, the Percent Effect is 20% in experiment [6]; 34% in the experiment listed under Homo sapiens; 7.06% in experiment [7]; 1.93% in [8]; 2.5% in [9]; -10.7% in experiment [10].

Take `CC(=O)N1CCN(Cc2ccccn2)CC2(CC(=O)N(C)C2)C1` (stereo not drawn): the Percent Effect in experiment [1] is -0.0517%; in experiment [2] it was -29.9%; in experiment [3] it was -4.78%; in [4], 4%; with Trypanosoma cruzi it was 0.938%; in experiment [5], -1.37%. Also, the Percent Effect in experiment [6] is 3.35%; in the experiment filed under Homo sapiens, -20.2%; in experiment [7] it was 2.99%; in experiment [8], 6.76%; in experiment [9] it was 7.5%; in experiment [10], -1.54%.

As to `c1ccc(N2CCCC3(CCN(Cc4cccs4)C3)C2)nc1` (stereo not drawn), the Percent Effect in experiment [1] is -7.4%; in experiment [2] it was 16.9%; in experiment [3] it was -1.46%; in [4], -2.35%; in the experiment on Trypanosoma cruzi, -2.81%; in [5], -0.913%. For the same compound, the Percent Effect in [6] was 10.4%; in the experiment filed under Homo sapiens it was 17.3%; in [7], 5.58%; in [8] it was 1.93%; in [9], -2.5%; in experiment [10], -9.64%.

Turning to `c1cnc(N2CCC3(CCN(CC4CCOC4)C3)CC2)nc1` (stereo not drawn), the Percent Effect in experiment [1] is -3.76%; in [2], 6.49%; in experiment [3] it was 8.74%; in experiment [4], -2.65%; in the experiment with Trypanosoma cruzi, -2.63%; in [5], 0.405%. In addition, the Percent Effect is 10.2% in [6]; 0.479% in the experiment listed under Homo sapiens; -3.12% in [7]; 2.63% in [8]; 7.69% in experiment [9]; -4.21% in experiment [10].

For the compound `COc1ccc(Cl)cc1CC(=O)N1CCN(CCO)CC1`, the Percent Effect in experiment [1] is -6.68%; in experiment [2] it was 10.4%; in experiment [3] it was 1.78%; in experiment [4] it was 0.349%; in the experiment on Trypanosoma cruzi, -4.1%; in experiment [5] it was 4.71%. For the same compound, the Percent Effect in experiment [6] is 0.877%; in the experiment filed under Homo sapiens, 12.1%; in experiment [7] it was -8.21%; in [8], -1.96%; in experiment [9], -2.35%; in experiment [10], 2.44%.

For `COc1ccc(C(=O)C2CCCN(Cc3ccc(C)o3)C2)c(OC)c1` (stereo not drawn), the Percent Effect is -3.9% in experiment [1]; -5.41% in experiment [2]; -4.91% in experiment [3]; 3.98% in experiment [4]; -2.04% with Trypanosoma cruzi; 1.75% in experiment [5]. Also, the Percent Effect was 7.71% in experiment [6]; -5.12% in the experiment filed under Homo sapiens; -2.98% in experiment [7]; 1.6% in [8]; 7.32% in [9]; 2.92% in [10].

`O=C(Cc1c(F)cccc1F)N1CCN(CC(=O)N2CCCC2)CC1`: the Percent Effect in [1] is -1.5%; in experiment [2], -1.3%; in experiment [3] it was -5.83%; in [4], -2.19%; in the experiment with Trypanosoma cruzi, -0.938%; in experiment [5] it was 4.57%. In addition, the Percent Effect in experiment [6] was 22.1%; in the experiment listed under Homo sapiens it was 12.9%; in experiment [7], 16.1%; in experiment [8], 4.83%; in [9], 10%; in [10], -6.7%.

Source of the values: ChEMBL document CHEMBL3988442, “University of Dundee, Small-Polar-MMV Screening Library” (2021).
